Records with an inconclusive call do not appear. Active and inactive are the calls of the source. Rule for the calls, unless noted: active = hit-call score of the fitted dose curve at least 0.9, where 1 is the maximum; inactive = score below 0.9.
What was measured:
[1] = target: Paired box protein Pax-6 (Homo sapiens) (UniProt P26367); experiment: ATG_Pax6_CIS: Attagene CIS-FACTORIAL HepG2 Assay for human Paired Box 6 (PAX6) (AID 2282956); conditions: HepG2 CIS-FACTORIAL PAX6 reporter transcription, RNA readout; actives raise or lower the signal
Paired box protein Pax-6 (Homo sapiens), sequence (P26367 whole entry, looked up): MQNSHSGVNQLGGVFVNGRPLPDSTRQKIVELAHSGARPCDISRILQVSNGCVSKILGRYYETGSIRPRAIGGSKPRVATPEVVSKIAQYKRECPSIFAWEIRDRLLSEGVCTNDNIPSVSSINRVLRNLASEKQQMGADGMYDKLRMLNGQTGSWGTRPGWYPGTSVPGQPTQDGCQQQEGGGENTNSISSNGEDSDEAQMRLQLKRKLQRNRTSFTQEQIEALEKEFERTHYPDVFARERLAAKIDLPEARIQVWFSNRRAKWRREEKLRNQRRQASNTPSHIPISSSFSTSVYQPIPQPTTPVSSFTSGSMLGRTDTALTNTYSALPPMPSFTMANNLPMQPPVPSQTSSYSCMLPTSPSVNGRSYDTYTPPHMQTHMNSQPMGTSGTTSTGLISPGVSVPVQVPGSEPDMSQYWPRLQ
Method in brief: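 Readout: reporter transcript fluorescence after RT-PCR and capillary electrophoresis. Cells: HepG2, transiently transfected with cis-regulated MRTUs. Exposure 24 h. Gain or loss of signal fitted bidirectionally relative to DMSO.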

[2] = ATG_PXRE_CIS: Attagene CIS-FACTORIAL HepG2 Assay for human Pregnane X Receptor Element (PXRE) (AID 2282957); conditions: HepG2 Attagene CIS-FACTORIAL PXRE reporter, mRNA; actives raise or lower the signal
Method in brief: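 Fluorescent capillary electrophoresis of amplified reporter cDNA gave the signal, collected 24 h after dosing HepG2 cells that held transfected cis-element reporter constructs.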

[3] = ATG_PPRE_CIS: Attagene CIS-FACTORIAL HepG2 Assay for human Peroxisome Proliferator-activated Response Element (PPRE) (AID 2282958); conditions: HepG2 PPRE cis-element reporter, Attagene transcription factor profiling; actives raise or lower the signal
Method in brief: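 DMSO served as negative control and baseline for bidirectional curve fitting. Signal came from PPRE-regulated reporter mRNA in HepG2 cells, measured 24 h post-dosing by RT-PCR, 6-FAM primer extension and capillary electrophoresis.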

[4] = ATG_RORE_CIS: Attagene CIS-FACTORIAL HepG2 Assay for human RAR-related Orphan Receptor Element (RORE) (AID 2282959); conditions: HepG2 Attagene cis-factorial RORE reporter, mRNA; actives raise or lower the signal
Method in brief: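 Transfect HepG2 with MRTUs; treat 24 h; extract RNA; RT with oligo(dT); PCR with reporter-specific primers; 6-FAM primer extension; HpaI digest 2 h at 37 C; capillary electrophoresis. Fit vs DMSO, bidirectional.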

[5] = ATG_Sox_CIS: Attagene CIS-FACTORIAL HepG2 Assay for human SRY-box transcription factor (SOX) (AID 2282960); conditions: HepG2 Attagene cis-factorial SOX reporter, mRNA; actives raise or lower the signal
Method in brief: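 Fluorescence-labelled cDNA fragments from reporter transcripts, sized by CE, give the signal. Cells: HepG2, transiently transfected with cis-regulated reporter units. Exposure 24 h; DMSO negative control; bidirectional curve fitting.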

[6] = target: Transcription factor Sp1 (Homo sapiens) (UniProt P08047); experiment: ATG_Sp1_CIS: Attagene CIS-FACTORIAL HepG2 Assay for human Specificity Protein 1 (Sp1) (AID 2282961); conditions: HepG2 Sp1 cis-reporter transcription, actives raise or lower the signal
Transcription factor Sp1 (Homo sapiens), sequence (P08047 whole entry, looked up): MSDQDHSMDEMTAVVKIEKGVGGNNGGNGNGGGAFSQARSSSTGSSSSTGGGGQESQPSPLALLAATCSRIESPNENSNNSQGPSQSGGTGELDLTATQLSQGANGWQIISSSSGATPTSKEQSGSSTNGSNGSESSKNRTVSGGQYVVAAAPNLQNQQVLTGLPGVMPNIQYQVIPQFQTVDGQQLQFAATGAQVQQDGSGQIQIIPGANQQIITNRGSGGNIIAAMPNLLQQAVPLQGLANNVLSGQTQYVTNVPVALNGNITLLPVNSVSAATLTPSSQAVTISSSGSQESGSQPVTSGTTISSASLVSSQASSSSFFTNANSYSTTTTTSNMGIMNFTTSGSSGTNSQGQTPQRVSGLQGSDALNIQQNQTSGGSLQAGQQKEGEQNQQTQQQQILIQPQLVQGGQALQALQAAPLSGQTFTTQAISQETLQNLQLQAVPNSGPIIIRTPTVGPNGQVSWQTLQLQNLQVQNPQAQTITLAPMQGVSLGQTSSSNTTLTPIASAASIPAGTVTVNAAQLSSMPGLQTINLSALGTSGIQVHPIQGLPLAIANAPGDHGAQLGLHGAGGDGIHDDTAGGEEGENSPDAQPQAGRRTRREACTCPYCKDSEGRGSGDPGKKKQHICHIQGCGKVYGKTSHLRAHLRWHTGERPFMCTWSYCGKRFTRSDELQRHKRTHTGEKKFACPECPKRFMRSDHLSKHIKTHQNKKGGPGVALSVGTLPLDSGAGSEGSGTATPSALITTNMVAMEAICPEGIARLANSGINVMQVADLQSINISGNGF
Method in brief: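 Chemicals are dosed onto HepG2 cells transfected with multiple cis-promoter reporter constructs, and after 24 h reporter RNA is reverse-transcribed, PCR-amplified and resolved by capillary electrophoresis for fluorescence quantitation; activity is scored up or down against DMSO.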

[7] = ATG_SREBP_CIS: Attagene CIS-FACTORIAL HepG2 Assay for human Sterol Regulatory Element Binding (SREBP) (AID 2282962); conditions: HepG2 Attagene cis-factorial SREBP reporter, mRNA; actives raise or lower the signal
Method in brief: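 Readout: fluorescent reporter-transcript peaks resolved by capillary electrophoresis after RT-PCR. Cells were human HepG2 carrying transfected cis-promoter reporter constructs, dosed for 24 h. Gain or loss of signal was fitted against DMSO controls.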

[8] = target: Signal transducer and activator of transcription 3 (Homo sapiens) (UniProt P40763); experiment: ATG_STAT3_CIS: Attagene CIS-FACTORIAL HepG2 Assay for human Signal Transducer and Activator of Transcription 3 (STAT3) (AID 2282963); conditions: HepG2, Attagene cis-factorial STAT3 reporter transcription; actives raise or lower the signal
Signal transducer and activator of transcription 3 (Homo sapiens), sequence (P40763 whole entry, looked up): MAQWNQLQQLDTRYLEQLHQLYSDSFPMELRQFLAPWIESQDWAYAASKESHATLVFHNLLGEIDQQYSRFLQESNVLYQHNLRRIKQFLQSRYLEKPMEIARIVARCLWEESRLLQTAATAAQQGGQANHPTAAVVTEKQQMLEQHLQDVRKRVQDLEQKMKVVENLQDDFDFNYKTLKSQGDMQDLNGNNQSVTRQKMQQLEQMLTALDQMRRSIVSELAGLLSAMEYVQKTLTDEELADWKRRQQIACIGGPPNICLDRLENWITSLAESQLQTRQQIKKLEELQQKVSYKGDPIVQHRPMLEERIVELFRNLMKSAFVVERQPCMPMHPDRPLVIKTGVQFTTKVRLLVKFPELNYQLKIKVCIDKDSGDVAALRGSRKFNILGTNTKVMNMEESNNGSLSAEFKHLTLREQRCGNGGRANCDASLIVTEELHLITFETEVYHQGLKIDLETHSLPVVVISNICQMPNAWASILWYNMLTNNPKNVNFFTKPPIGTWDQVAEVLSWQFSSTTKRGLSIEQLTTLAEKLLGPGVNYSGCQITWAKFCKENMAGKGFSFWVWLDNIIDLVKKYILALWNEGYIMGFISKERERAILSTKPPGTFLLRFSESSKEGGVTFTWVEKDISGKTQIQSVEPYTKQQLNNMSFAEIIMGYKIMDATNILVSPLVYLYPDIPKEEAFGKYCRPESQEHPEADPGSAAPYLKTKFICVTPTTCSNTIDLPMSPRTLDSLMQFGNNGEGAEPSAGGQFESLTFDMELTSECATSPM
Method in brief: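 HepG2, MRTU-transfected, 24 h dosing. RNA → RT → PCR → FAM label → HpaI → CE. Bidirectional fit vs DMSO.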

[9] = ATG_TA_CIS: Attagene CIS-FACTORIAL HepG2 Assay for human TA Basal Promoter (AID 2282964); conditions: HepG2 Attagene CIS-factorial TA basal promoter reporter; actives raise or lower the signal
Method in brief: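 Read-out: fluorescent reporter-transcript fragments resolved by capillary electrophoresis after RT-PCR and HpaI digestion. Source: HepG2 cells carrying transiently transfected multi-reporter cis constructs, treated 24 h. Endpoint fitted bidirectionally relative to DMSO.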

[10] = ATG_TCF_b_cat_CIS: Attagene CIS-FACTORIAL HepG2 Assay for human T-Cell-Factor with beta-catenin (TCF/b-cat) (AID 2282965); conditions: HepG2 TCF/beta-catenin cis-reporter transcription, actives raise or lower the signal
Method in brief: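 Using capillary electrophoresis as the read-out, labelled reporter cDNA fragments from transiently transfected HepG2 were sized and quantified. Exposure lasted 24 hours; activity in either direction was referenced to DMSO.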

[11] = ATG_TAL_CIS: Attagene CIS-FACTORIAL HepG2 Assay for human TAL Basal Promoter (AID 2282966); conditions: HepG2 Attagene cis-factorial TAL promoter reporter; actives raise or lower the signal;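 note: background control endpoint measuring basal TAL promoter reporter mRNA not a specific factor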
Method in brief: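 Transiently transfected HepG2 (cis-regulated reporter units), 24 h treatment, mRNA read by fluorescent CE after RT-PCR; bidirectional fit, DMSO baseline.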

[12] = ATG_VDRE_CIS: Attagene CIS-FACTORIAL HepG2 Assay for human Vitamin D Receptor Element (VDRE) (AID 2282968); conditions: HepG2 VDRE cis-reporter transcription, actives raise or lower the signal
Method in brief: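 Steps: transfect HepG2 with multiple reporter transcription units; dose chemicals 24 h; isolate RNA; RT-PCR; label with 6-FAM primer extension; HpaI digest; capillary electrophoresis. Curves fitted both directions against DMSO.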

[13] = target: Nuclear receptor subfamily 1 group I member 3 (Homo sapiens) (UniProt Q14994); experiment: ATG_CAR_TRANS: Attagene TRANS-FACTORIAL HepG2 Assay for human Constitutive Androstane Receptor (CAR) (AID 2282969; active = hit-call score of the fitted dose curve at least 0.9, where 1 is the maximum;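 note: activators raise reporter mRNA above DMSO so AC50 marks induction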); conditions: HepG2 Attagene TRANS-FACTORIAL CAR reporter
Nuclear receptor subfamily 1 group I member 3 (Homo sapiens), sequence (Q14994 whole entry, looked up, the tested form may be a part): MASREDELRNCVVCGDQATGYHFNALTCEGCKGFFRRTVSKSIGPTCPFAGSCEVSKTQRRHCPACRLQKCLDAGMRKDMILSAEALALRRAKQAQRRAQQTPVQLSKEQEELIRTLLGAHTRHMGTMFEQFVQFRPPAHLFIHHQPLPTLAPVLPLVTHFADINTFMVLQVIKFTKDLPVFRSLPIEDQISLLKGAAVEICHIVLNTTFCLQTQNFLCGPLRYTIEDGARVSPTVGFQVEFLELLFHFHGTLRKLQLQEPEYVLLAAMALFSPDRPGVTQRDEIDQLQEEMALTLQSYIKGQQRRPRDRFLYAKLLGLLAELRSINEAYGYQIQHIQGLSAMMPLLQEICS
Method in brief: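 Steps: transient transfection of HepG2 with multiple GAL4-UAS reporter units; 24 h compound incubation; RNA isolation, RT-PCR, 6-FAM primer extension, HpaI digest; capillary electrophoresis. Gain-of-signal relative to DMSO negative control.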

[14] = target: Estrogen receptor (Homo sapiens) (UniProt P03372); experiment: ATG_ERa_TRANS: Attagene TRANS-FACTORIAL HepG2 Assay for human Estrogen Receptor alpha (ERa) (AID 2282970; active = hit-call score of the fitted dose curve at least 0.9, where 1 is the maximum); conditions: HepG2 Attagene TRANS ERa GAL4 reporter, mRNA
Estrogen receptor (Homo sapiens), sequence (P03372 whole entry, looked up, the tested form may be a part): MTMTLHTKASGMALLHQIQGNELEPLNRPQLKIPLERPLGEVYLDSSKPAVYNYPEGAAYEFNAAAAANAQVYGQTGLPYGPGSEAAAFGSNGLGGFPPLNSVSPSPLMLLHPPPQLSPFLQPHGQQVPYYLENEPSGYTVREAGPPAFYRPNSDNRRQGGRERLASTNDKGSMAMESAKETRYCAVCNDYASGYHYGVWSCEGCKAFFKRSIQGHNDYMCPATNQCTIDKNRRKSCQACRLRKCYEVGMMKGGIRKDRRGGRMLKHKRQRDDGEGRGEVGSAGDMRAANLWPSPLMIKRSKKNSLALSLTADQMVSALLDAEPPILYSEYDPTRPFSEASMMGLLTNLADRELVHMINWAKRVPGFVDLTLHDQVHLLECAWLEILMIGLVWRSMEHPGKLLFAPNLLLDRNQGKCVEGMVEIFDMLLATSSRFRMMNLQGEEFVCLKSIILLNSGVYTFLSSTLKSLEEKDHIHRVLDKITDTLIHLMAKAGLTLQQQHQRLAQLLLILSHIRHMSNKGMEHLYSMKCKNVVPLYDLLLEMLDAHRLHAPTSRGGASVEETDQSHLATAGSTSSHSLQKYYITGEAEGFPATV
Method in brief: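 One of 30 multiplexed endpoints from a HepG2 TRANS system, this one reports ERa-Gal4-driven reporter mRNA. Transcripts were quantified 24 hours post-dosing by fluorescent RT-PCR and capillary electrophoresis, with activity scored as induction over DMSO.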

[15] = target: Steroid hormone receptor ERR1 (Homo sapiens) (UniProt P11474); experiment: ATG_ERRa_TRANS: Attagene TRANS-FACTORIAL HepG2 Assay for human Estrogen-Related Receptor alpha (ERRa) (AID 2282971; active = hit-call score of the fitted dose curve at least 0.9, where 1 is the maximum); conditions: HepG2 Attagene TRANS reporter, ERRa transactivation
Steroid hormone receptor ERR1 (Homo sapiens), sequence (P11474 whole entry, looked up, the tested form may be a part): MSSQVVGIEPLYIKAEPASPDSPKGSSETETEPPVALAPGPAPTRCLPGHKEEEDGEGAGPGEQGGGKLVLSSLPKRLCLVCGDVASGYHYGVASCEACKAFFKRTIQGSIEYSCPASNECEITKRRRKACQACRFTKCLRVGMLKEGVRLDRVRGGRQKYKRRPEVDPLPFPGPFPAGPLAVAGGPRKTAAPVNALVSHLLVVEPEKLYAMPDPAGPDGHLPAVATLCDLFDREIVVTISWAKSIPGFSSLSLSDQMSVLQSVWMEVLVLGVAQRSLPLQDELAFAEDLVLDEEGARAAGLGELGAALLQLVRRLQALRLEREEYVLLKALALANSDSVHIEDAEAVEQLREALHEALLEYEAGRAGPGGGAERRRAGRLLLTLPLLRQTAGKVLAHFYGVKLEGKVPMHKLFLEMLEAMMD
Method in brief: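 HepG2 cells transiently transfected with multiplexed GAL4-UAS reporter units reading chimeric ERRa-Gal4 activity; 24 h compound exposure. Reporter mRNA measured by RT-PCR, 6-FAM labelling, HpaI digest and capillary electrophoresis; gain of signal fitted versus DMSO baseline.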

[16] = target: X-box-binding protein 1 (Homo sapiens) (UniProt P17861); experiment: ATG_Xbp1_CIS: Attagene CIS-FACTORIAL HepG2 Assay for human X-box Binding Protein 1 (XBP1) (AID 2282972); conditions: HepG2 XBP1 cis-element reporter, Attagene multiplex; actives raise or lower the signal
X-box-binding protein 1 (Homo sapiens), sequence (P17861 whole entry, looked up, the tested form may be a part): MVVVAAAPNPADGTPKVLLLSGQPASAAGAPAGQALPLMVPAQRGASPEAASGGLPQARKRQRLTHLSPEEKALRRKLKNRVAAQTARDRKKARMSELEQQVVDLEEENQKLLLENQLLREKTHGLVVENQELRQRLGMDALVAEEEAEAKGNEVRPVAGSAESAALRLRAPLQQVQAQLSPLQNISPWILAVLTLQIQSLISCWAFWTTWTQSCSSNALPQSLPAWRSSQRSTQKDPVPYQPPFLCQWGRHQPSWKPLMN
Method in brief: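 Read-out: fluorescent reporter mRNA fragments resolved by capillary electrophoresis after RT-PCR. Human HepG2 liver cells carried transfected cis-promoter reporter units and were exposed to chemicals for 24 hours. Gain or loss of signal fitted relative to DMSO baseline.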

[17] = ATG_GAL4_TRANS: Attagene TRANS-FACTORIAL HepG2 Assay for GAL4 (Internal Marker) (AID 2282976; active = hit-call score of the fitted dose curve at least 0.9, where 1 is the maximum); conditions: HepG2 Attagene TRANS GAL4 internal marker reporter
Method in brief: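 HepG2 cells transiently transfected with multiplexed GAL4-UAS reporter constructs were dosed for 24 h. Reporter mRNA was measured by RT-PCR, 6-FAM primer extension, HpaI digestion and capillary electrophoresis, and gain of signal was fitted relative to DMSO.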

[18] = ATG_TGFb_CIS: Attagene CIS-FACTORIAL HepG2 Assay for human Transforming Growth Factor (TGF) (AID 2282967); conditions: HepG2 Attagene CIS TGFb reporter, mRNA transcription; actives raise or lower the signal
Method in brief: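 Transient MRTU transfection of HepG2 (FuGene 6). Dose 24 h. TriZol RNA, oligo(dT) RT, PCR, 6-FAM primer extension, HpaI cut, CE. Bidirectional fit, DMSO = baseline.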

[19] = target: Estrogen-related receptor gamma (Homo sapiens) (UniProt P62508); experiment: ATG_ERRg_TRANS: Attagene TRANS-FACTORIAL HepG2 Assay for human Estrogen-Related Receptor gamma (ERRg) (AID 2282977; active = hit-call score of the fitted dose curve at least 0.9, where 1 is the maximum;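 note: hits increase reporter signal over DMSO so potencies reflect activators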); conditions: HepG2 Attagene TRANS reporter, ERRg transactivation
Estrogen-related receptor gamma (Homo sapiens), sequence (P62508 whole entry, looked up, the tested form may be a part): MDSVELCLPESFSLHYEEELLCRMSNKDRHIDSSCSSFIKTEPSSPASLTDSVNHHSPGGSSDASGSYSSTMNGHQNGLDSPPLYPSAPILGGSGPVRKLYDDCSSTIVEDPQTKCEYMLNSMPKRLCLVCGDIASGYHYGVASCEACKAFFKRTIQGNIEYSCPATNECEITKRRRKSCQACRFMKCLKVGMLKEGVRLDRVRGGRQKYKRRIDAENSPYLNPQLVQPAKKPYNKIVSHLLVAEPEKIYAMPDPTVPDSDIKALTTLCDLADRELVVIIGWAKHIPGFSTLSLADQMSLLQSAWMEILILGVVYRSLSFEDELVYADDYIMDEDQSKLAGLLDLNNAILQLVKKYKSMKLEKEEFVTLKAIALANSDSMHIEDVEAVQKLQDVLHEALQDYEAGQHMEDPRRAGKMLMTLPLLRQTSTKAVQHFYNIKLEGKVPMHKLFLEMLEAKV
Method in brief: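 Exogenous NR-Gal4 chimera activity measured as reporter transcript induction after 24 h in transiently transfected HepG2 cells. RNA reverse-transcribed, PCR-amplified, 6-FAM-labelled and resolved by capillary electrophoresis; increase over DMSO baseline.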

[20] = ATG_M_19_TRANS: Attagene TRANS-FACTORIAL HepG2 Assay for M19 Transcription Factor (Internal Marker) (AID 2282974; active = hit-call score of the fitted dose curve at least 0.9, where 1 is the maximum); conditions: HepG2 Attagene TRANS-FACTORIAL M19 internal marker reporter
Method in brief: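 Multiplexed TRANS format: HepG2 liver cells bearing transient GAL4-UAS reporter units, chemical treatment 24 h, reporter transcripts quantified by RT-PCR plus capillary electrophoresis. DMSO defines baseline.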

## CCC(C)(C)C1CCCCC1OC(C)=O (centres undefined)
[1]
  outcome: inactive
[2]
  AC50: 27.2 µM (active)
[3]
  outcome: inactive
[4]
  outcome: inactive
[5]
  outcome: inactive
[6]
  outcome: inactive
[7]
  outcome: inactive
[8]
  outcome: inactive
[9]
  outcome: inactive
[10]
  outcome: inactive
[11]
  outcome: inactive
[12]
  outcome: inactive
[13]
  outcome: inactive
[14]
  outcome: inactive
[15]
  outcome: inactive
[16]
  outcome: inactive
[17]
  outcome: inactive

## Nc1cccc(C(F)(F)F)c1
[1]
  outcome: inactive
[2]
  outcome: inactive
[3]
  outcome: inactive
[4]
  outcome: inactive
[5]
  outcome: inactive
[6]
  outcome: inactive
[7]
  outcome: inactive
[8]
  outcome: inactive
[9]
  outcome: inactive
[10]
  outcome: inactive
[11]
  outcome: inactive
[18]
  outcome: inactive
[14]
  outcome: inactive
[16]
  outcome: inactive
[19]
  outcome: inactive

## CCCCCCCCCCCSCC(=O)O
[1]
  AC50: 100 µM (active)
[2]
  outcome: inactive
[3]
  AC50: 5.09 µM (active)
[4]
  AC50: 51.6 µM (active)
[5]
  outcome: inactive
[6]
  AC50: 151 µM (active)
[7]
  AC50: 25.1 µM (active)
[8]
  outcome: inactive
[9]
  AC50: 98 µM (active)
[10]
  outcome: inactive
[11]
  AC50: 100 µM (active)
[18]
  AC50: 100 µM (active)
[12]
  AC50: 80.2 µM (active)
[15]
  outcome: inactive
[16]
  AC50: 100 µM (active)
[20]
  outcome: inactive
[17]
  outcome: inactive

## OC1CCCC1
[1]
  outcome: inactive
[2]
  AC50: 48.8 µM (active)
[3]
  outcome: inactive
[4]
  outcome: inactive
[5]
  outcome: inactive
[6]
  outcome: inactive
[7]
  outcome: inactive
[8]
  outcome: inactive
[9]
  outcome: inactive
[10]
  outcome: inactive
[11]
  outcome: inactive
[18]
  outcome: inactive
[12]
  outcome: inactive
[15]
  outcome: inactive
[16]
  outcome: inactive
[17]
  outcome: inactive
[19]
  outcome: inactive

## O=C(C=Cc1ccccc1)OCc1ccccc1
[1]
  outcome: inactive
[2]
  AC50: 13.2 µM (active)
[3]
  outcome: inactive
[4]
  outcome: inactive
[5]
  outcome: inactive
[6]
  outcome: inactive
[7]
  outcome: inactive
[8]
  outcome: inactive
[9]
  outcome: inactive
[10]
  outcome: inactive
[11]
  outcome: inactive
[18]
  outcome: inactive
[14]
  outcome: inactive
[16]
  outcome: inactive

## COC=O
[1]
  outcome: inactive
[2]
  outcome: inactive
[3]
  outcome: inactive
[4]
  outcome: inactive
[5]
  outcome: inactive
[6]
  outcome: inactive
[7]
  outcome: inactive
[8]
  outcome: inactive
[9]
  outcome: inactive
[10]
  outcome: inactive
[11]
  outcome: inactive
[18]
  outcome: inactive
[16]
  outcome: inactive
[19]
  outcome: inactive
